This is an account of results in publication PMC8222333, “AsCas12a ultra nuclease facilitates the rapid generation of therapeutic cell medicines”.

Sequences and labels used below:
B1: GATG (dsDNA)
DNA 1: GCTATCTAGTGCTCAGTACGCACTGGATGAGGAAACTTCTGGCAGGACCAGGTCATGAGATCGGAAGAGCACACGTCTGAACTCCAGTCA
DNA 2: TGACTGGAGTTCAGACGTGTGCTCTTCCGATCTCATGACCTGGTCCTGCCAGAAGTTTCCTCATCCAGTGCGTACTGAGCACTAGATAGC
RNA: AAUUUCUACUCUUGUAGAUAGGAAACUUCUGGCAGGACC
B2: GCTC (dsDNA)
DNA 1: GCTATCTAGTGCTCAGTACGCACTGGCTCAGGAAACTTCTGGCAGGACCAGGTCATGAGATCGGAAGAGCACACGTCTGAACTCCAGTCA
DNA 2: TGACTGGAGTTCAGACGTGTGCTCTTCCGATCTCATGACCTGGTCCTGCCAGAAGTTTCCTGAGCCAGTGCGTACTGAGCACTAGATAGC
RNA: AAUUUCUACUCUUGUAGAUAGGAAACUUCUGGCAGGACC
B3: GCTA (dsDNA)
DNA 1: GCTATCTAGTGCTCAGTACGCACTGGCTAAGGAAACTTCTGGCAGGACCAGGTCATGAGATCGGAAGAGCACACGTCTGAACTCCAGTCA
DNA 2: TGACTGGAGTTCAGACGTGTGCTCTTCCGATCTCATGACCTGGTCCTGCCAGAAGTTTCCTTAGCCAGTGCGTACTGAGCACTAGATAGC
RNA: AAUUUCUACUCUUGUAGAUAGGAAACUUCUGGCAGGACC
B4: GCGA (dsDNA)
DNA 1: GCTATCTAGTGCTCAGTACGCACTGGCGAAGGAAACTTCTGGCAGGACCAGGTCATGAGATCGGAAGAGCACACGTCTGAACTCCAGTCA
DNA 2: TGACTGGAGTTCAGACGTGTGCTCTTCCGATCTCATGACCTGGTCCTGCCAGAAGTTTCCTTCGCCAGTGCGTACTGAGCACTAGATAGC
RNA: AAUUUCUACUCUUGUAGAUAGGAAACUUCUGGCAGGACC
B5: GGGA (dsDNA)
DNA 1: GCTATCTAGTGCTCAGTACGCACTGGGGAAGGAAACTTCTGGCAGGACCAGGTCATGAGATCGGAAGAGCACACGTCTGAACTCCAGTCA
DNA 2: TGACTGGAGTTCAGACGTGTGCTCTTCCGATCTCATGACCTGGTCCTGCCAGAAGTTTCCTTCCCCAGTGCGTACTGAGCACTAGATAGC
RNA: AAUUUCUACUCUUGUAGAUAGGAAACUUCUGGCAGGACC
B6: GCTG (dsDNA)
DNA 1: GCTATCTAGTGCTCAGTACGCACTGGCTGAGGAAACTTCTGGCAGGACCAGGTCATGAGATCGGAAGAGCACACGTCTGAACTCCAGTCA
DNA 2: TGACTGGAGTTCAGACGTGTGCTCTTCCGATCTCATGACCTGGTCCTGCCAGAAGTTTCCTCAGCCAGTGCGTACTGAGCACTAGATAGC
RNA: AAUUUCUACUCUUGUAGAUAGGAAACUUCUGGCAGGACC
B7: GATT (dsDNA)
DNA 1: GCTATCTAGTGCTCAGTACGCACTGGATTAGGAAACTTCTGGCAGGACCAGGTCATGAGATCGGAAGAGCACACGTCTGAACTCCAGTCA
DNA 2: TGACTGGAGTTCAGACGTGTGCTCTTCCGATCTCATGACCTGGTCCTGCCAGAAGTTTCCTAATCCAGTGCGTACTGAGCACTAGATAGC
RNA: AAUUUCUACUCUUGUAGAUAGGAAACUUCUGGCAGGACC
B8: GCTT (dsDNA)
DNA 1: GCTATCTAGTGCTCAGTACGCACTGGCTTAGGAAACTTCTGGCAGGACCAGGTCATGAGATCGGAAGAGCACACGTCTGAACTCCAGTCA
DNA 2: TGACTGGAGTTCAGACGTGTGCTCTTCCGATCTCATGACCTGGTCCTGCCAGAAGTTTCCTAAGCCAGTGCGTACTGAGCACTAGATAGC
RNA: AAUUUCUACUCUUGUAGAUAGGAAACUUCUGGCAGGACC

For the first test, the target named is dAsCas12a Ultra (Acidaminococcus sp., UniProt U2UMQ6 1-1307, M537R;F870L;D908A;E993A;D1235A). In words: Spec-seq (native PAGE EMSA with sequencing of bound and unbound); 25 mM Tris-HCl pH 7.4, 150 mM KCl, 5 mM MgCl2, 10% glycerol, 1 mM DTT, 40 ng/uL salmon sperm DNA; 400 nM Cas12a, 480 nM crRNA, 50 nM library, 37 C 1 h; native PAGE at room temperature; high values mean tight binding. The settings on record: protein: recombinant. (Mobility shift assays separate free from complexed probe on a gel.)
Turning to B1, the binding signal was -8.85 lnKA.
The same measure, in the same setting: the figure for B2 is -6.65 lnKA.
The same measure, in the same setting: the figure for B3 is -6.83 lnKA.
With B4, the binding signal is -8.91 lnKA.
In the case of B5, the binding signal is -8.93 lnKA.
Still for that read-out and setting: the same measure for B6: -7.49 lnKA; for B7: -8.92 lnKA.
For the molecule B8, the binding signal was -8.74 lnKA.

Another test addresses dAsCas12a E174R (Acidaminococcus sp., UniProt U2UMQ6 1-1307, E174R;D908A;E993A;D1235A). The description is as above. To be noted: protein: recombinant.
B1: the binding signal is -8.75 lnKA.
Still for that read-out and setting: the figure for B2 is -6.48 lnKA; for B3 it is -5.69 lnKA; for B6 it is -7.49 lnKA.
Same read-out and setting: the same measure for B7: -8.74 lnKA; for B8: -8.39 lnKA.

The next test deals with dAsCas12a S542R (Acidaminococcus sp., UniProt U2UMQ6 1-1307, S542R;D908A;E993A;D1235A). The test is described as above. The settings on record: protein: recombinant.
On to B1, for which the binding signal is -8.25 lnKA.
In the case of B2, the binding signal was -7.23 lnKA.
The same measure, in the same setting: the same measure for B3: -7.23 lnKA.
On the same count and under the same terms, the same measure for B4: -8.63 lnKA; for B5: -8.02 lnKA.
On the same count and under the same terms, the same measure for B6: -7.86 lnKA; for B7: -8.17 lnKA; for B8: -8.31 lnKA.

Another test has as its target d-enCas12a (Acidaminococcus sp., UniProt U2UMQ6 1-1307, E174R;S542R;K548R;D908A;E993A;D1235A). The test is described as above. The settings on record: protein: recombinant.
For B1, the binding signal is -4.89 lnKA.
For B2, the binding signal was -4.98 lnKA.
Take B3: the binding signal is -4.92 lnKA.
The same measure, in the same setting: the same measure for B4: -5.81 lnKA; for B5: -5.68 lnKA; for B6: -5.74 lnKA.
The same measure, in the same setting: the figure for B7 is -5.56 lnKA; for B8 it is -5.83 lnKA.

The next test deals with d-enCas12a-Ultra (Acidaminococcus sp., UniProt U2UMQ6 1-1307, E174R;S542R;K548R;M537R;F870L;D908A;E993A;D1235A). The description is as above. To be noted: protein: recombinant.
In the case of B1, the binding signal is -2.56 lnKA.
Take B2: the binding signal was -1.57 lnKA.
Turning to B3, the binding signal was -1.62 lnKA.
B4: the binding signal was -3.46 lnKA.
Still for that read-out and setting: the figure for B5 is -3.47 lnKA; for B6 it is -2.73 lnKA.
Take B7: the binding signal is -3.21 lnKA.
The same measure, in the same setting: the same measure for B8: -3.16 lnKA.
